From ChEMBL document CHEMBL2218924, “A broad activity screen in support of a chemogenomic map for kinase signalling research and drug discovery” (Biochem J, 2013) come the findings set out here.

In assay [1] the target is T1, Serine/threonine-protein kinase 17A (Homo sapiens) (UniProt Q9UEE5).
T1 sequence (whole entry): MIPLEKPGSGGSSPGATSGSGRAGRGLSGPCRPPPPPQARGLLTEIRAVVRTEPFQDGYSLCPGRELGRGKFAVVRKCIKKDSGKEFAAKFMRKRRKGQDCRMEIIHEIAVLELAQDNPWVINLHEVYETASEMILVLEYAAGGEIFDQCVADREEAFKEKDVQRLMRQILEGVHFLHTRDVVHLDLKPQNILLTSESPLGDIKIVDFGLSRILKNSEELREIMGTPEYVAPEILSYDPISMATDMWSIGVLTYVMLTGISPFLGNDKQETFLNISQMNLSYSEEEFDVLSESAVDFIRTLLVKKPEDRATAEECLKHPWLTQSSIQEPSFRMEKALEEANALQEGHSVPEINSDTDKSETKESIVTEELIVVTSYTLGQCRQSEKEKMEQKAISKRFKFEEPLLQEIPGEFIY
The following applies: at 10 µM.

Assay [2] has as its target T2, Dual specificity tyrosine-phosphorylation-regulated kinase 2 (Homo sapiens) (UniProt Q92630).
T2 sequence (whole entry): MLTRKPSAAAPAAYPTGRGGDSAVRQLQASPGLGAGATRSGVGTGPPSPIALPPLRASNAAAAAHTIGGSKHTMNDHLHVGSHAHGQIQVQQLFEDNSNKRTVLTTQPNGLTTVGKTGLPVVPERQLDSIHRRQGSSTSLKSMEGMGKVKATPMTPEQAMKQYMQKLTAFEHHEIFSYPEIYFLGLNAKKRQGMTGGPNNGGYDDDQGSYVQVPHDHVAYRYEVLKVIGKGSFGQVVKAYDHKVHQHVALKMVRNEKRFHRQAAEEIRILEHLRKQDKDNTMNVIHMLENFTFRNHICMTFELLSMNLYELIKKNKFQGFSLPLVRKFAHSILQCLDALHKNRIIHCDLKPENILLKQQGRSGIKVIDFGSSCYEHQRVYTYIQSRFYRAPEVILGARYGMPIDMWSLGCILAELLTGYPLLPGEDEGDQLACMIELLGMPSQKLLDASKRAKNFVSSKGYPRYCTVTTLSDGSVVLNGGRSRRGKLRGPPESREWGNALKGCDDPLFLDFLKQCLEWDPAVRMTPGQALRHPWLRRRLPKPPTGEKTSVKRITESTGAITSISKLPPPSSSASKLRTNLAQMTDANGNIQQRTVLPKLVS
The note with it: at 10 µM.

Assay [3] has as its target T3, Ephrin type-A receptor 1 (Homo sapiens) (UniProt P21709).
T3 sequence (whole entry): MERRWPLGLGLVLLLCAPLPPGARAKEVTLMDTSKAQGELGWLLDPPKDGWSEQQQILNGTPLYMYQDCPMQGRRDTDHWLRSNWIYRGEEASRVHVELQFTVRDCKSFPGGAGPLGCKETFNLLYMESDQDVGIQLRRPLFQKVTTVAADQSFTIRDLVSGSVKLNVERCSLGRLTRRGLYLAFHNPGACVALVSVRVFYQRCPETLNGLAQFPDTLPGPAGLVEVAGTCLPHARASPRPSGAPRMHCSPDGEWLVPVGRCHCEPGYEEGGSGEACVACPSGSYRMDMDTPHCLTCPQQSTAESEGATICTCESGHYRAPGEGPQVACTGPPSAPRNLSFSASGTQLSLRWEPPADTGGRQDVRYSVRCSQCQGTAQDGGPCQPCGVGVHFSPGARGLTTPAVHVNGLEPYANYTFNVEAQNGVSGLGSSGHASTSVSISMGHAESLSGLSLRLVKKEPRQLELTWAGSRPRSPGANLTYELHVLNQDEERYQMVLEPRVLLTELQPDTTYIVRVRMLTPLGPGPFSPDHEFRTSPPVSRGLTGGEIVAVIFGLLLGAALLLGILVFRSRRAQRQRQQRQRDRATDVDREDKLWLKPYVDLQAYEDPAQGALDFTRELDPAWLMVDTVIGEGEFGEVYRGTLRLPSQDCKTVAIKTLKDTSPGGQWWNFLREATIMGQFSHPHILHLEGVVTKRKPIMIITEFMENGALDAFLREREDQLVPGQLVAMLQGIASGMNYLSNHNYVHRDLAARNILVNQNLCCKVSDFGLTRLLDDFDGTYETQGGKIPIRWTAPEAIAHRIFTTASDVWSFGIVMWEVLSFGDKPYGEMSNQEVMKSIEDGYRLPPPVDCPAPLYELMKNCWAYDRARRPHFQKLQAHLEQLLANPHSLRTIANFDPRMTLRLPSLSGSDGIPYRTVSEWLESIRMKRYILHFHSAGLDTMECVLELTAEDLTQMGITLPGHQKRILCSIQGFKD
The following applies: at 1 µM.

In assay [4] the target is T3, Ephrin type-A receptor 1 (Homo sapiens). The note with it: at 10 µM.
The target of assay [5] is Ephrin type-A receptor 2 (Homo sapiens) (UniProt P29317). The note with it: at 1 µM.
Assay [6] has the same target. The following applies: at 10 µM.
In assay [7] the target is T4, Ephrin type-A receptor 3 (Homo sapiens) (UniProt P29320).
T4 sequence (whole entry): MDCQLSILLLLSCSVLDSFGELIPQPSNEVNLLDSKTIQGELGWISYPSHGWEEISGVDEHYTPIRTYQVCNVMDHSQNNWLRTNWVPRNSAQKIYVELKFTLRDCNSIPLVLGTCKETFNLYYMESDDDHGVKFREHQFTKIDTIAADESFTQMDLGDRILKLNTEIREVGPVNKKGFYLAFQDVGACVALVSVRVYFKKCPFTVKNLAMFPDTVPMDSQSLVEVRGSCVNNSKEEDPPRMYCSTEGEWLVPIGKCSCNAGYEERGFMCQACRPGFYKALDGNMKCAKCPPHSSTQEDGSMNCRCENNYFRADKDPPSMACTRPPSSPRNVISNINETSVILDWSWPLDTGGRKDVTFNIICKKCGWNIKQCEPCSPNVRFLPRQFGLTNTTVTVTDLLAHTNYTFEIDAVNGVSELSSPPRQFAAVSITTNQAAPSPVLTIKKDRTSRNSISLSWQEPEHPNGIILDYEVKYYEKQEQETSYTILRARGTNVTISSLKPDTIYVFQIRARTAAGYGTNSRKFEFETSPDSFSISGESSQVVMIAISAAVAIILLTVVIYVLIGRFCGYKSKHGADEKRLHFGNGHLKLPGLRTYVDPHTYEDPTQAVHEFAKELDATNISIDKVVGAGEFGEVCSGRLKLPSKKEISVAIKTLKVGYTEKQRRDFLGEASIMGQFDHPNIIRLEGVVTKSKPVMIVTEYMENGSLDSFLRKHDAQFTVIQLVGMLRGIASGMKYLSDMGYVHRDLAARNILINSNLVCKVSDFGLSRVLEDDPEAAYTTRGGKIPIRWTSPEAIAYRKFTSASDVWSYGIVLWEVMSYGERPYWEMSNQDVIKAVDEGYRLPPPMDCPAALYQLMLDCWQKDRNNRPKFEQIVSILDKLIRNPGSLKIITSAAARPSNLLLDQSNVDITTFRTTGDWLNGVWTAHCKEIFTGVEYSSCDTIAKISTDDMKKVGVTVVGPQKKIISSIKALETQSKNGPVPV
The following applies: at 1 µM.

Assay [8] addresses T4, Ephrin type-A receptor 3 (Homo sapiens). The note with it: at 10 µM.
Assay [9] addresses Ephrin type-A receptor 4 (Homo sapiens) (UniProt P54764). The following applies: at 10 µM.
Assay [10] deals with Ephrin type-A receptor 5 (Homo sapiens) (UniProt P54756). The note with it: at 10 µM.
Assay [11] deals with Ephrin type-A receptor 7 (Homo sapiens) (UniProt Q15375). The note with it: at 1 µM.
Assay [12] shares this target. The following applies: at 10 µM.
The target of assay [13] is T5, Ephrin type-A receptor 8 (Homo sapiens) (UniProt P29322).
T5 sequence (whole entry): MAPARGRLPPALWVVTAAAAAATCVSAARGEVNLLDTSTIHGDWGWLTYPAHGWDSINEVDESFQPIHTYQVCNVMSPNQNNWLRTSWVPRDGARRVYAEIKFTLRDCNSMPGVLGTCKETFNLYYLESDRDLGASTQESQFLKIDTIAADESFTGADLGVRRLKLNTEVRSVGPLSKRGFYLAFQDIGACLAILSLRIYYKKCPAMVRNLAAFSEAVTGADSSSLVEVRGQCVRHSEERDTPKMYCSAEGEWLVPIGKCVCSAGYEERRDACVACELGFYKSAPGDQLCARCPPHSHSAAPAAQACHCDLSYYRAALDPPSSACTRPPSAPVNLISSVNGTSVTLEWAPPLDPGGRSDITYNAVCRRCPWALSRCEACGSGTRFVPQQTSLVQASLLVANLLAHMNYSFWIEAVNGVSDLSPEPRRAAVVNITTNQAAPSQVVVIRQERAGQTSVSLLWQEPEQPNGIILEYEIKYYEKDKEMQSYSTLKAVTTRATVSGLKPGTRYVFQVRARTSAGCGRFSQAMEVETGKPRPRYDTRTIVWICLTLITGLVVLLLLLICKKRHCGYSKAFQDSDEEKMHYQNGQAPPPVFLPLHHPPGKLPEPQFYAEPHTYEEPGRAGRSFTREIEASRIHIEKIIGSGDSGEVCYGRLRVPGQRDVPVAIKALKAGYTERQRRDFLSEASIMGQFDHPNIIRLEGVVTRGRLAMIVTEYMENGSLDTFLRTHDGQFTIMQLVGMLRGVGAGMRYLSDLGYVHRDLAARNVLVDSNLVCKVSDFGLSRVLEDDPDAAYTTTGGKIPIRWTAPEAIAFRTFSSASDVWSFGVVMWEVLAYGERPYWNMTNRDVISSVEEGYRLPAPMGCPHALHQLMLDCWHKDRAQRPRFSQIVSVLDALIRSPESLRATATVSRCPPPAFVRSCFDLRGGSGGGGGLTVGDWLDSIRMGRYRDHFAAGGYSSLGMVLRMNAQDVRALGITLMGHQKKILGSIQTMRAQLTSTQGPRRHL
The following applies: at 10 µM.

Assay [14] addresses T2, Dual specificity tyrosine-phosphorylation-regulated kinase 2 (Homo sapiens). The note with it: at 1 µM.
For assay [15], the target named is Ephrin type-A receptor 5 (Homo sapiens) (UniProt P54756). The following applies: at 1 µM.
For assay [16], the target named is T5, Ephrin type-A receptor 8 (Homo sapiens). The following applies: at 1 µM.
The target in assay [17] is T6, Ephrin type-B receptor 1 (Homo sapiens) (UniProt P54762).
T6 sequence (whole entry): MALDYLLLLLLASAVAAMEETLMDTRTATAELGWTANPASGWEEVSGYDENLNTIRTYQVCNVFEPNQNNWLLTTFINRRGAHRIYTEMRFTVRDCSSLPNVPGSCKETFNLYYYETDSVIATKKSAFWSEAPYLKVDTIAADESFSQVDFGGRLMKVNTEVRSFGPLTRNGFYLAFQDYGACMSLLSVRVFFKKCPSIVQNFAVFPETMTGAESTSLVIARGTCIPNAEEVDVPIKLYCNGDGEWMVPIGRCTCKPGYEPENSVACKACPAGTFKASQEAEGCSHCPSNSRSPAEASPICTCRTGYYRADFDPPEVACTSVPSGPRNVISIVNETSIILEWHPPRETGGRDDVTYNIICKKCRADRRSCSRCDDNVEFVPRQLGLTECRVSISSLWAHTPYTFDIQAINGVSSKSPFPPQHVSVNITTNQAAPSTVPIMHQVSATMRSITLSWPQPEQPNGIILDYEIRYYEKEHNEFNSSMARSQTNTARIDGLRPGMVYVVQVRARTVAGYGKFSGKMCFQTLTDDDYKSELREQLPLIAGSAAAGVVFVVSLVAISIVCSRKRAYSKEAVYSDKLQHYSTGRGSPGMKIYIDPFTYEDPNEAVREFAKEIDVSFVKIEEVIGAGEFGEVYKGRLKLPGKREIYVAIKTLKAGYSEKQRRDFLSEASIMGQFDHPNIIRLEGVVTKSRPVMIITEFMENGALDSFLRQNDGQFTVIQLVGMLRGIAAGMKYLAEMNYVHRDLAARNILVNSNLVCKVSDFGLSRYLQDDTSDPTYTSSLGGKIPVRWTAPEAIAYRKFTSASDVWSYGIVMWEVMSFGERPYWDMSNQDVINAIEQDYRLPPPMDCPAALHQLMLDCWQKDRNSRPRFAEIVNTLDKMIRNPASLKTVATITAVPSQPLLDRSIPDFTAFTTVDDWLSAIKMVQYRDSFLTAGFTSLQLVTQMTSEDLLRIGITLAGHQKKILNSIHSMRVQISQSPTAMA
The note with it: at 1 µM.

Chain of Ephrin type-A receptor 5 (Homo sapiens) (P54756 whole entry): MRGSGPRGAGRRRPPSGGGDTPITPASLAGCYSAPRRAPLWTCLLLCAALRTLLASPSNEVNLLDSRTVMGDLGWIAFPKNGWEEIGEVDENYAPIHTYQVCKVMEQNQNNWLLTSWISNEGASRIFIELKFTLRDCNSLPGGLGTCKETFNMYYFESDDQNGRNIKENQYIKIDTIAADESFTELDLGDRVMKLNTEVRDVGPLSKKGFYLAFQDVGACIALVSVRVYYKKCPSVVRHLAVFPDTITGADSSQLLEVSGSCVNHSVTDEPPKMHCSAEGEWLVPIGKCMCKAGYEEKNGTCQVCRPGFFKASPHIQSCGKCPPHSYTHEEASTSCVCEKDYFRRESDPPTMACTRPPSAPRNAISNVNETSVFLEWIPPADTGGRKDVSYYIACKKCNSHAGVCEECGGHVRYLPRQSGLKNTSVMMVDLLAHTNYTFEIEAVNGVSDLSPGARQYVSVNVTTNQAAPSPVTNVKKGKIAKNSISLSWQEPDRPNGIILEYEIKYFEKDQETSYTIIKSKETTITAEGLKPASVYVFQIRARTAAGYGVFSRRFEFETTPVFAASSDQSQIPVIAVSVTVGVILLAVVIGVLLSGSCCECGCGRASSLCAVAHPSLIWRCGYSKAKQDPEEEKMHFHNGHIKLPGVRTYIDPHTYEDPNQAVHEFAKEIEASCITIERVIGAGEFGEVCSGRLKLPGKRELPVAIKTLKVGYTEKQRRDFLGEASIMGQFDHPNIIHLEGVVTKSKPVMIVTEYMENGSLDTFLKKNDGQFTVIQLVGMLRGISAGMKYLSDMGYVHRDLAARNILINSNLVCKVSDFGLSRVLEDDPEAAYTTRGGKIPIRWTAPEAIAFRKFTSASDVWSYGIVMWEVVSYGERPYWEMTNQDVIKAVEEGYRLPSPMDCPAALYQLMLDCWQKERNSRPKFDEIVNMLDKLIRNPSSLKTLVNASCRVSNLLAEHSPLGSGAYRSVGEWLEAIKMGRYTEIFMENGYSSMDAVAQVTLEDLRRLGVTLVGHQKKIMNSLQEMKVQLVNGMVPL
Chain of Ephrin type-A receptor 7 (Homo sapiens) (Q15375 28-998 limits assumed): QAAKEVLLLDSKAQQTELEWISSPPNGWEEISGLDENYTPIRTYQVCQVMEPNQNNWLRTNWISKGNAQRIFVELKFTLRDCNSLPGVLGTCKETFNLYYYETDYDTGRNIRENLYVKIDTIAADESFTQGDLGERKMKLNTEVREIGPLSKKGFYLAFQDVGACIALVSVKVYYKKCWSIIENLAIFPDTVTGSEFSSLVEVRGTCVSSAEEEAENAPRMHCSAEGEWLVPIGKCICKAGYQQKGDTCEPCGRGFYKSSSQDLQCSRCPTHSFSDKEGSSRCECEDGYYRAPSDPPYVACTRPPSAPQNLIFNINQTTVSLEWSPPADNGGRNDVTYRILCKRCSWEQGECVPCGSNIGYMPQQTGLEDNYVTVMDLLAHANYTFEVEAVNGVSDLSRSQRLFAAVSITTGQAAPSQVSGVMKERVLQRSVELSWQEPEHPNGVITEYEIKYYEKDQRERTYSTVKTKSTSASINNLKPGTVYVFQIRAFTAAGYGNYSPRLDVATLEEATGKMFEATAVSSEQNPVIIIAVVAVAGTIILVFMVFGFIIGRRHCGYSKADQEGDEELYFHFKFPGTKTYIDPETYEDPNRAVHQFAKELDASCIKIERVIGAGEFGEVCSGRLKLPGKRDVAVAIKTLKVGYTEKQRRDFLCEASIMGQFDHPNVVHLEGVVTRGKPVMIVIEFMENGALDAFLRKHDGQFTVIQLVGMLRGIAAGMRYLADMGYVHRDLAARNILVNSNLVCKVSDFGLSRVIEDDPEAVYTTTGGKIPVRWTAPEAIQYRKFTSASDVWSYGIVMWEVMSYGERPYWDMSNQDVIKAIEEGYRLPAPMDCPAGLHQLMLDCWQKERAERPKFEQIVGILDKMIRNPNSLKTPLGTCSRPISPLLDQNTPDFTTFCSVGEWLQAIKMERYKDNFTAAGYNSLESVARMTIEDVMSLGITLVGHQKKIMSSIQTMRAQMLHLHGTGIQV
Chain of Ephrin type-A receptor 2 (Homo sapiens) (P29317 whole entry): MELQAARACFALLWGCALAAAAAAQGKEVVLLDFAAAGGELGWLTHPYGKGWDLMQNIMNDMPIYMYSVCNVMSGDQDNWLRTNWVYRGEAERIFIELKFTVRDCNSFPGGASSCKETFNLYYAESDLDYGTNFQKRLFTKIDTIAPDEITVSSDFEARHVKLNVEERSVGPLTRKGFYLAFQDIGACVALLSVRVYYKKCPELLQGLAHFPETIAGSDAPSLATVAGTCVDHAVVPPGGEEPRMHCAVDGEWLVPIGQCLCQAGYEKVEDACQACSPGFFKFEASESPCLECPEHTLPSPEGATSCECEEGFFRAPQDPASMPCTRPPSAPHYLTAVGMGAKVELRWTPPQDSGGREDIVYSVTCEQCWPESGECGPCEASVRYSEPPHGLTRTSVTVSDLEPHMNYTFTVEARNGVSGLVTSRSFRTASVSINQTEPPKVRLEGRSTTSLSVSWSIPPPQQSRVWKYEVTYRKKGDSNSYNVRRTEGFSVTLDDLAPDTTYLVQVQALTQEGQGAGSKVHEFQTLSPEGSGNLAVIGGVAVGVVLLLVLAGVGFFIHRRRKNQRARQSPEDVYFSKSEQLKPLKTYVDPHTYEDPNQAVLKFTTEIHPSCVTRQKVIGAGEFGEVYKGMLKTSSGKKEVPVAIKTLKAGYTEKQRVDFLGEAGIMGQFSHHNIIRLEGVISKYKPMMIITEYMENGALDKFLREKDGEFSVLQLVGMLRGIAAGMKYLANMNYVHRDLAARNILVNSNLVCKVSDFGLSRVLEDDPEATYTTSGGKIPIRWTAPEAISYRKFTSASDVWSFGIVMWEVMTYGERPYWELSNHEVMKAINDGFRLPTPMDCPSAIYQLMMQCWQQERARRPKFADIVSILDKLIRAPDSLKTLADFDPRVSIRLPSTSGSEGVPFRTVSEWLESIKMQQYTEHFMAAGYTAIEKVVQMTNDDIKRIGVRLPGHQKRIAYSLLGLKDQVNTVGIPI
Chain of Ephrin type-A receptor 4 (Homo sapiens) (P54764 whole entry): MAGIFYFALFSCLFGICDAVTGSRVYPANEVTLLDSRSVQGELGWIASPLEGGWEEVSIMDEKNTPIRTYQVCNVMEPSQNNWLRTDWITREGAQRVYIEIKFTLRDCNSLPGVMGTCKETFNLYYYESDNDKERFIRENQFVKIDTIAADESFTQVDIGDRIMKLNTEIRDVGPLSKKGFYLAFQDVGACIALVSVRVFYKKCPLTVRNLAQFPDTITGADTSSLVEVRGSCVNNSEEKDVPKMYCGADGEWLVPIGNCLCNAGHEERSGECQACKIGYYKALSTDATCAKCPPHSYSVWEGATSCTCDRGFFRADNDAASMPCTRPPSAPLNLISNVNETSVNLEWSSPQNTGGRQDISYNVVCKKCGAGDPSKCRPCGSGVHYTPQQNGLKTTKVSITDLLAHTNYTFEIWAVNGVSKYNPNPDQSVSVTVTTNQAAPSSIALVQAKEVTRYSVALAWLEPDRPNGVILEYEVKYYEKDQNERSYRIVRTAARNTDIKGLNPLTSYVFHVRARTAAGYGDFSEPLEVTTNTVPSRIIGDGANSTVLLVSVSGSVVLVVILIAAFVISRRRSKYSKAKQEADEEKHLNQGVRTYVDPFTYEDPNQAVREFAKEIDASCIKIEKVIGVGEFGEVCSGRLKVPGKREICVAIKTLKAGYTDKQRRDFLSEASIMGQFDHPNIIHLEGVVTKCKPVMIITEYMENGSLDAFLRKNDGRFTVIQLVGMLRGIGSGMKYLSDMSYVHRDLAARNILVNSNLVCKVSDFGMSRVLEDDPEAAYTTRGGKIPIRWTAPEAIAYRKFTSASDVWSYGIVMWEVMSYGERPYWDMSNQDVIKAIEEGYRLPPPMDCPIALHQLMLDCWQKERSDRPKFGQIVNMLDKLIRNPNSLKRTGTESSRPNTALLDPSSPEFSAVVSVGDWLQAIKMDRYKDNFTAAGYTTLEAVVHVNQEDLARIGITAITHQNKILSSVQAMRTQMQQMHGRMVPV

In general, residual activity refers to the signal under treatment as a percentage of the control signal. As to `Cc1cc(Nc2nc(-c3ccccc3)nc3ccccc23)n[nH]1`, the residual activity stood at 14% in [1]; 41% in [2]; 36% in [3]; 18% in assay [4]; 75% in [5]; 43% in assay [6]. The residual activity turned out to be 54% in [7]; 8% in assay [8]; 73% in [9]; 33% in assay [10]; 50% in [11]; 6% in [12]. For the same compound, the residual activity in [13] is 68%.

In the case of `c1ccc(-c2n[nH]cc2-c2ccnc3ccccc23)nc1`, the residual activity came out at 89% in [14]; 104% in assay [2]; 90% in assay [3]; 90% in assay [4]; 102% in [5]; 95% in assay [6]. In addition, the residual activity in [7] worked out at 99%; in assay [8], 78%; in [9], 103%; in [15], 109%; in assay [10], 103%; in assay [11], 94%. Besides, the residual activity in assay [12] came to 91%; in assay [16] it was 95%; in [13] it was 97%; in assay [17] it was 104%.
